High-throughput results: PubChem BioAssay, National Center for Advancing Translational Sciences (NCATS)
HT1080 IDH1KD tx: HT-1080 IDH1 knockdown cell toxicity (counter line). 2% of 360,000 active. Potency, µM (series often up to 46.1 µM), for the others: at the highest dose activity, negative = toxicity, usual class: cytotoxic. HT-1080 IDH1 knockdown viability, ATP luminescence, 48 h;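 note: 0% = DMSO wells and -100% = cell-free medium wells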
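Viability of IDH1-knockdown HT-1080 fibrosarcoma cells was assessed by CellTiter-Glo after 48 h at 37 °C with titrated compound; concentration-effect curves were classified by fit quality and response size.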
KB-3-1 tox: KB-3-1 parental cell cytotoxicity. KB-3-1 viability, CellTiter-Glo ATP luminescence, 72 h. AID 1347075. 1.4% of 400,000 active. Potency, µM (series often up to 46.1 µM), hits mostly cytotoxic; note: nearly all actives have a fitted effect of over 60% in size
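KB-3-1 parental drug-naive adenocarcinoma cells in DMEM/10% FBS, incubated 72 h at 37 C with pin-transferred compounds across a concentration series. Viability by CellTiter-Glo luminescence; concentration-response curves fitted after normalization.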
TDP1 cell noCPT: qHTS for Inhibitors of human tyrosyl-DNA phosphodiesterase 1 (TDP1): qHTS in cells in absence of CPT; DT40 Tdp1-/- hTDP1 cells, no CPT, ATP luminescence, 48 h; 15% of 420,000 active; Potency, µM (titrated, usually from 46.2 µM), without a hit: at the top dose activity change, negative = growth inhibition, usual class: inhibitors; note: nearly all actives have a fitted effect of over 55% in size
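DT40 Tdp1-/-;hTDP1 cells, no CPT (DMSO vehicle only), 400 cells/well; compounds pin-transferred; ≥48 hr, 37 °C; CellTiter-Glo 30 min RT dark, luminescence read.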
HT1080-NT tox: kills 2HG-producing HT-1080-NT fibrosarcoma cells | Potency, µM (titrated, usually from 46.1 µM), for the others: at the highest dose activity, negative = less viability, hits mostly cytotoxic | 1.6% of 360,000 active | HT-1080-NT fibrosarcoma viability, CellTiter-Glo ATP luminescence, 48 h;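 note: NT is the 2HG producing partner of a matched IDH1 knockdown line; 0% = DMSO-treated cells and -100% = media-only wells without cells; nearly all actives have a fitted effect of over 55% in size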
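Compounds were tested in concentration-response format on HT-1080-NT cells for 48 hours at 37 degrees C. Cell viability came from CellTiter-Glo luminescence; curves were classified by r2, response magnitude and activity.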
DT40 TDP1 CPT: growth inhibition of DT40 Tdp1-/-;hTDP1 cells with camptothecin (screen for TDP1 inhibitors). Potency, µM (top dose mostly 46.2 µM), for the others: top-dose activity change, negative = growth inhibition, usual class: inhibitors. chicken DT40 Tdp1-/-;hTDP1 cells + 20 nM CPT, ATP luminescence, 48 h. 12% of 420,000 active; note: nearly all actives have a fitted effect of over 55% in size
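Chicken DT40 Tdp1-/- cells complemented with human TDP1, 400 cells/well, exposed to compounds plus 20 nM camptothecin for at least 48 h at 37 C; viability read as ATP content by CellTiter-Glo luminescence.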
KB-V1 MDR tox: KB-V1 MDR subline cytotoxicity; KB-V1 MDR cells viability, CellTiter-Glo, 72 h; Potency, µM (titrated, usually from 46.1 µM), hits mostly cytotoxic; 3.4% of 400,000 active; AID 1347076; note: nearly all actives have a fitted effect of over 60% in size
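Compound-treated KB-V1 multidrug-resistant cells, 72 h, 37 degrees C; viability by CellTiter-Glo. Fitted qHTS curves give the values.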
* = called active by the depositor; i = inactive; ? = inconclusive; nt = not tested or not shown; [ ] = dose if it differs, or a comment. Compounds with a hit are over-represented: about 19% of the library has one in this group of screens. Calls come from the whole dose curve; as a rule, active = well fitted curve in the direction sought with a large enough effect; inconclusive = small, poorly fitted or top-dose-only effect, or another doubt; inactive = no such curve, though single readings can be large; an effect the other way counts as inactive or inconclusive. Unless noted, % is set by controls: 0 for no effect and ±100 for the full control effect; potency is the fitted concentration of half-maximal effect.

SMILES	HT1080 IDH1KD tx	KB-3-1 tox	TDP1 cell noCPT	HT1080-NT tox	DT40 TDP1 CPT	KB-V1 MDR tox
Cc1ccc(S(=O)(=O)N2CCOC23CCN(C(=O)c2ccc(Cl)cc2Cl)CC3)cc1	-23%	?	21µM*	?	?	i
Cc1cn(C)c(CC(=O)N2CCN(c3cccc(C(F)(F)F)c3)CC2)c1C(=O)O	nt	i	?	nt	13µM*	i
O=C1C2C3C=CC(C4CC34)C2C(=O)N1CCc1ccccc1 (configuration not stated)	-2%	i	-13%	0%	-1%	18µM*
N#Cc1cc2c(nc1SCC(=O)Nc1sc3c(c1C#N)CCC3)CCCC2	-4%	i	12µM*	-2%	?	i
CCc1ccccc1NC(=O)CSC1=Nc2ccccc2C2=NC(Cc3ccccc3)C(=O)N12 (configuration not stated)	nt	i	?	nt	16µM*	?
CN(Cc1nccs1)C(=O)c1cc(COc2cccc3cnccc23)on1	9.2µM*	i	10µM*	23µM*	7.3µM*	i
COc1ccc(NC(=O)c2ccc(S(=O)(=O)N3CCCCCC3)cc2)c(OC)c1	1%	i	13µM*	-10%	-27%	i
C[C@H](O)[C@@H]1C(=O)N2CCc3c([nH]c4ccccc34)[C@@H]2C[C@@H]1N(C)C(=O)NC1CCCCC1	-5%	?	?	-5%	-17%	i
CCCCCCC1CC(CC(=O)Nc2ccc([N+](=O)[O-])cc2)C(=O)O1 (configuration not stated)	-28%	i	?	-8%	18µM*	?
CC1CCCCN1Cc1c(O)ccc2c(=O)c(-c3ccc(Br)cc3)coc12 (configuration not stated)	-2%	i	-11%	2%	?	i
CC(OC(=O)C1=COCCO1)C(=O)Nc1ccc(Cl)cn1 (configuration not stated)	-6%	i	-1%	-7%	5%	i
CC(=O)NCCNC(=O)C1Cc2c(-c3ccccc3)ccnc2O1 (configuration not stated)	4%	i	-7%	29%	-18%	i
Cc1ccc2nc(N3CCC(C(=O)NCc4ccc(F)cc4)CC3)[nH]c2c1	nt	i	?	nt	?	i
COc1ccc2c(c1)OC[C@H]1[C@H]2N2C(=O)CN(Cc3ccco3)C(=O)[C@@]2(C)[C@H]1c1ccccc1	-1%	?	?	0%	?	i
COc1ccc(N2CCN(C(=O)CCNC(=O)c3ccc(C(C)(C)C)cc3)CC2)cc1	-1%	i	?	1%	18µM*	i
O=C(CN1C(=O)C2(SCC(=O)N2c2cccc(F)c2)c2ccccc21)NCCc1ccccc1 (configuration not stated)	nt	i	23µM*	nt	-29%	i
CCOC(=O)c1[nH]c(C(=O)O)c(OC(=O)CC)c1C	?	i	2%	25%	25%	i
Fc1ccc(-n2cc(-c3ccccc3)c3c(=S)nc[nH]c32)cc1	?	18µM*	?	-29%	?	i
CCN(CC)CCCNc1ccc2ncn3c4ccc(O)cc4c(=O)c1c23	?	23µM*	0.15µM*	-24%	0.15µM*	?
CC1(c2ccccc2)NC(=O)N(CC(=O)N2CCN(S(=O)(=O)c3c(F)cccc3F)CC2)C1=O (configuration not stated)	-3%	i	-19%	-7%	-16%	i
CCOc1ccc(NC(=O)CN(Cc2ccccc2)S(=O)(=O)c2ccc3nc(C)sc3c2)cc1	nt	i	26µM*	nt	?	i
CC1CC(C)CN(c2ncnc3c2cnn3Cc2ccc(Cl)cc2)C1 (configuration not stated)	-20%	i	?	?	?	?
O=C(Nc1nnc([C@@H]2C[C@H](O)[C@@H](CO)O2)s1)NC1CCCCC1	13%	i	-5%	22%	-11%	i
C=CC[C@@H](CC(=O)OC(C)(C)C)C(=O)OC[C@H]1CCCN1C(=O)[C@@H](CC=C)CC(=O)NCCO	19%	i	-24%	13%	-3%	i
N#C/C(=C/C1=C(N2CCOCC2)C(=C/c2ccc(Cl)cc2Cl)/CC1)C(=O)Nc1ccccc1F	17%	i	10µM*	24%	?	i
SMILES	HT1080 IDH1KD tx	KB-3-1 tox	TDP1 cell noCPT	HT1080-NT tox	DT40 TDP1 CPT	KB-V1 MDR tox
Cc1ccc(CN2C(=O)C(CC(C)C)Nc3ncnc(N4CCN(c5ccccc5)CC4)c32)cc1 (configuration not stated)	-7%	?	21µM*	-1%	15µM*	?
COCCN1CCC(CNCc2cn[nH]c2-c2ccc(C)c(C)c2)C1 (configuration not stated)	-14%	i	-8%	-18%	-2%	?
CCOC1=C2CN(S(=O)(=O)c3ccc(C)cc3)[C@H](c3cccc4ccccc34)C[C@H]2C(C#N)(C#N)C(C#N)(C#N)C1	?	i	5.8µM*	?	4.1µM*	i
COc1cccc(-n2nnc3c(=O)n(CC(=O)N4CCCc5ccccc54)cnc32)c1	4%	i	?	13%	?	i
CN1C(=S)N(c2ccccc2)C(=O)/C1=C/c1ccco1	-3%	i	?	-2%	?	i
CN(C)CCN(C(=O)/C=C/c1cccs1)c1nc2ccc(Br)cc2s1	-14%	i	?	-11%	?	i
CC(=O)N1CCCN(Cc2cn(-c3cccc(C)c3)nc2-c2cccc(F)c2)CC1	-12%	i	16µM*	-4%	?	i
O=C(O)c1ccc(/C=C2/SC(=S)N(Cc3ccccc3)C2=O)cc1	5%	?	18%	-1%	-23%	i
O=C(O)Cc1csc(-c2cccc(F)c2)n1	23%	i	21%	13%	11%	i
CCCCCCn1c(C(C)NC(=O)c2ccco2)nc2ccccc21 (configuration not stated)	-22%	i	?	-20%	?	?
Cc1ccc(C(=O)Nc2ccccc2)cc1S(=O)(=O)Nc1ccccc1	nt	i	-14%	nt	-12%	i
CC(C(=O)N1CCCCC1)N(C)CC(=O)Nc1ccc(Cl)cc1 (configuration not stated)	-6%	i	16µM*	-3%	?	?
Cc1cccnc1-c1cccc2c1OC(CNC(=O)Cc1c(C)noc1C)C2 (configuration not stated)	nt	nt	-15%	nt	8%[9.04 µM]	nt
O=C1Cc2c(-c3ccccc3)cc(-c3cccc(Cl)c3)nc2-c2ccccc2N1	-10%	?	?	-2%	21µM*	i
C/C(=N\NC(=O)c1cccc(O)c1)c1cccc(NC(=O)c2ccc(F)cc2)c1	-2%	i	?	0%	10µM*	i
COc1ccc(/C=N/NC(=O)c2nn(-c3ccc(C)c(C)c3)c(=O)c3ccccc23)cc1	-10%	i	3.3µM*	-9%	9.2µM*	i
O=C(O)c1ccc(OCCN2CCCC2=O)cc1	21%	i	-7%	21%	6%	i
Cc1ccc(S(=O)(=O)N2[C@@H](CO)CO[C@H]2CC(=O)OCc2ccccc2)cc1	-5%	i	-19%	0%	-10%	?
